From PubChem BioAssay (Tox21) come the findings set out here.

Molecules are shown by their SMILES. Values joined by “and” are separate entries in the source; they are usually repeats but may differ in a detail not shown here. Equal entries are not always repeated. Results filed as inconclusive are left out. Where a call stands in place of a potency, no number is given. Active and inactive are the calls of the source. Calls come from the whole dose curve; as a rule, active = well fitted cell-killing curve with a large enough effect in the repeat runs; inconclusive = weak or mixed curves, or effect the other way; inactive = flat fitted curve, though single readings scatter.
Potency is the fitted concentration of half-maximal effect.

The nature of the assay: Caspase-3/7 induction in HepG2 cells by small molecules, qHTS cell viability counter screen (AID 1346981). Note: nearly all actives have a fitted effect of over 30% in size. As to conditions: CellTiter-Fluor fluorescence, 17 h; series mostly up to 92.4 µM. From the text: U.S. Tox21 Program National Center for Advancing Translational Sciences [NCATS] NIH Chemical Genomics Center [NCGC] U.S. Environmental Protection Agency [EPA] National Institutes of Environmental Health Sciences [NIEHS] National Toxicology Program [NTP] U.S. Food and Drug Administration [FDA] Tox21 Assay Overview: Apoptosis is a process of programmed cell death and plays a central role in the development of multicellular organisms. It is a highly regulated process and induces cell death by activating caspases, which are the members of cysteine aspartic acid-specific protease (caspase) family. Caspases involved in apoptosis are classified by their mechanism of action as initiator caspases (caspase-2, -8, -9 and -10) and executioner caspases (caspase-3, -6, and -7). Inhibition of apoptosis results in number of cancers, autoimmune diseases, inflammatory diseases and viral infection. To identify small molecule compounds that induce apoptosis, a homogeneous, luminescent Caspase-Glo 3/7 assay was used. Wild type HepG2 cells were used to screen Tox21 libraries for identifying caspase-3/7 activity inducers. Also cytotoxicity of the compounds was tested in parallel by measuring the cell viability using CellTiter-Fluor assay system in the same wells.
Tox21 Assay Protocol Summary: HepG2 cells were dispensed at 2,000 per well in 5uL of culture medium into white solid bottom 1536-well plates (Corning Life Sciences, Corning, NY) using a Multidrop Combi (Thermo Scientific, Waltham, MA) dispenser. The assay plates were incubated at 37 C and 5% CO2 for 5hr, and then 23nL of compounds dissolved in DMSO and positive control were transferred using a Pintool station ([…], San Diego, CA). The assay plates were incubated at 37C and 5% CO2 for 17hr. For cytotoxicity read, after 16hr incubation at 37C, 1uL CellTiter-Fluor reagent (Promega Corporation, Madison, WI) was added to each well of the assay plates using Flying Reagent Dispenser (FRD, Aurora Discovery, San Diego, CA). After 1hr incubation at 37C and 5% CO2, the fluorescence signal was quantified using a ViewLux plate reader (PerkinElmer, Shelton, CT).
For orientation: Quantitative high-throughput screening tests each substance at several concentrations.
For `O=c1[nH]c2ccc(Cl)cc2o1`, the Potency entry was “inactive”.
As for `CC1CC(OC(=O)C(O)c2ccccc2)CC(C)(C)N1C` (stereo not given), the Potency entry was “inactive”.
As for `CC(=O)c1cc2ccccc2s1`, the entry is “inactive”.
As to `CCC(C)COC(=O)CC(C)C` (stereo not given), the Potency result was “inactive”.
Consider `CC(C)(C)CC(=O)OCC(=O)[C@@]1(O)CC[C@H]2[C@@H]3CCC4=CC(=O)C=C[C@]4(C)[C@H]3[C@@H](O)C[C@@]21C`, for which the Potency result was “inactive”.
With `CCOC(=O)c1ccc(O)c(O)c1` the entry was “inactive”; with `COc1ccc(OC(=O)N(CC(=O)O)Cc2ccc(OCCc3nc(-c4ccccc4)oc3C)cc2)cc1`, “inactive”; with `CCC=CC#N`, “inactive”.
With `N#CCCN(CCO)CCO` the entry was “inactive”.
As for `C=C1C[C@@]23CC[C@H]4[C@@](C)(CCC[C@@]4(C)C(=O)O[C@@H]4O[C@H](CO)[C@@H](O)[C@H](O)[C@H]4O)[C@@H]2CC[C@]1(O[C@@H]1O[C@H](CO)[C@@H](O)[C@H](O[C@@H]2O[C@H](CO)[C@@H](O)[C@H](O)[C@H]2O)[C@H]1O[C@@H]1O[C@H](CO)[C@@H](O)[C@H](O)[C@H]1O)C3`, the entry is “inactive”; as for `C[C@@H]1CC(=O)NN=C1c1ccc(NN=C(C#N)C#N)cc1`, 18.8 µM (active) and 23.7 µM (active); as for `CC1(C)[C@H](C(=O)O)N2C(=O)C[C@H]2S1(=O)=O`, “inactive”.
As for `CCOC(=O)[C@H](CCc1ccccc1)N[C@@H](C)C(=O)N(CC(=O)O)C1Cc2ccccc2C1`, the Potency entry is “inactive”.
With `CCCCCCCC/C=C\CCCCCCCCO` the entry was “inactive”; with `O=C(CCc1ccc(O)cc1)c1c(O)cc(O)cc1O`, “inactive”.
As for `O=C(Cn1ccnc1[N+](=O)[O-])NCCO`, the entry is “inactive”.
As for `CN(C)CCN1C(=O)c2ccccc2N(C)c2ccccc21`, the Potency entry is “inactive”.
For the compound `CCCCCCC(C)(C)C(=O)O`, the Potency entry is “inactive”.
Consider `c1ccc(C[n+]2cccc3ccccc32)cc1`, for which the Potency entry is “inactive”.
As for `CCCCCC[C@@H](O)C/C=C\CCCCCCCC(=O)OCC(O)CO` (stereo not given in full), the Potency result was “inactive”.
With `O=C(CCCN1CC=C(n2c(=O)[nH]c3ccccc32)CC1)c1ccc(F)cc1` the entry was “inactive”.
As for `CN1C(=O)N(c2ccccc2Br)Cc2cnc(Nc3ccc4c(c3)OCC(CO)O4)nc21` (stereo not given), the figure is 15.4 µM (active).
Turning to `CCOC(=O)OC(C)OC(=O)[C@@H]1N2C(=O)[C@@H](NC(=O)[C@H](N)c3ccccc3)[C@H]2SC1(C)C` (stereo not given in full), the Potency result was “inactive”.
For `CC(C)COCC(CN(Cc1ccccc1)c1ccccc1)N1CCCC1` (stereo not given), the Potency was 29.8 µM (active).
With `O=[N+]([O-])c1cc(C2CCCCC2)c(O)c([N+](=O)[O-])c1` the figure was 15.3 µM (active).
With `CC(C)(C)C(=O)C(=O)O` the entry was “inactive”; with `Cc1ccc(OC(=O)c2ccccc2O)cc1`, “inactive”; with `CCCCC(CC)COP(=O)(O)O` (stereo not given), “inactive”.
With `O=C1c2ccccc2C(=O)C1c1ccc(Br)cc1` the entry was “inactive”; with `CN1CCCC(n2nc(Cc3ccc(Cl)cc3)c3ccccc3c2=O)CC1` (stereo not given), 26.6 µM (active).
Take `O=C(/C=C/c1ccccc1)OCCc1ccccc1`: the Potency entry is “inactive”.
Consider `C[C@@H](CN(C)C)CN1c2ccccc2Sc2ccccc21`, for which the Potency result is “inactive”.
As for `CN1CC(=O)N2[C@H](c3ccc4c(c3)OCO4)c3[nH]c4ccccc4c3C[C@@H]2C1=O`, the entry is “inactive”; as for `CC(C)Nc1cccnc1N1CCN(C(=O)c2cc3cc(NS(C)(=O)=O)ccc3[nH]2)CC1`, “inactive”.
On to `CC1(C)S[C@@H]2[C@H](NC(=O)C(c3ccccc3)S(=O)(=O)O)C(=O)N2[C@H]1C(=O)O` (stereo not given in full), for which the Potency result is “inactive”.
As for `C=CC(=O)[O-].C=CC(=O)[O-].[Zn+2]`, the entry is “inactive”; as for `OCCN1CCN(CCCN2c3ccccc3Sc3ccc(Cl)cc32)CC1`, 26.6 µM (active).
For `C=C1CCC2CC1C2(C)C` (stereo not given), the Potency entry was “inactive”.
`O=C(O)C[C@H](NC(=O)OCc1ccccc1)C(=O)O`: the Potency entry is “inactive”.
With `CC/C=C1/OC(=O)c2ccccc21` the entry was “inactive”.
